Sfp PPTase inh: qHTS Assay for Inhibitors of Bacillus subtilis Sfp phosphopantetheinyl transferase (PPTase); Biochemical Sfp PPTase activity, qHTS; 4'-phosphopantetheinyl transferase ffp (Bacillus subtilis), Q9F4F7; hit rate 3.5% among 310,000; AID 1490, 2009; Potency, µM, hits mostly inhibitors;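 note: the enzyme is Sfp with the accession as filed and its product quenches rhodamine fluorescence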
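Compounds were incubated with enzyme (final 15 nM) for 15 min at room temperature before substrate addition started the reaction. Fluorescence at 525 nm excitation, 598 nm emission was recorded immediately and after 30 minutes.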
PLK1 PBD inh: qHTS for Inhibitors of PLK1-PDB (polo-like kinase 1 - polo-box domain): Primary Screen | Plk1 PBD binding of FITC phosphopeptide, fluorescence polarization | hit rate 2.8% among 360,000 | Serine/threonine-protein kinase PLK1 (Homo sapiens), P53350 | Potency, µM, most hits filed as inhibitors | AID 720504, 2013; note: series mostly up to about 57 µM; nearly all actives have a fitted effect of over 65% in size
Target sequence (P53350 whole entry, looked up, the tested form may be a part): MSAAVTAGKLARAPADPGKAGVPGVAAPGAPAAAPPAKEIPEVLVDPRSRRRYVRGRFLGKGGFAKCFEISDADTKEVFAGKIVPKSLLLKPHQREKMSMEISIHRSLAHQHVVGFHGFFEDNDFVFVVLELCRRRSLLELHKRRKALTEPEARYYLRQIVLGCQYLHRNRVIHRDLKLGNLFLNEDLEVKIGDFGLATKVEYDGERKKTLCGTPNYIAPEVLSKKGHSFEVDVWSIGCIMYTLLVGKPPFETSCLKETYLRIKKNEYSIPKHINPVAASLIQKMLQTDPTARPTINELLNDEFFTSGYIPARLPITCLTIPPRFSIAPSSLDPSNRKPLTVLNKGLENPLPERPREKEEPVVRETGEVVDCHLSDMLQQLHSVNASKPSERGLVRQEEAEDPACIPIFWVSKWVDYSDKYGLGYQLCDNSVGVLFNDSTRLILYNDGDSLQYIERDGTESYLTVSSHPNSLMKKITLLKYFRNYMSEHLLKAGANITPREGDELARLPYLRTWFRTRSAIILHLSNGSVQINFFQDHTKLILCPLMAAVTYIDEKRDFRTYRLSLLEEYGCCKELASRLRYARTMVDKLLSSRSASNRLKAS
BAZ2B block: qHTS Assay for Inhibitors of BAZ2B. AlphaScreen BAZ2B-H3K14Ac peptide displacement. Potency, µM (series often up to 114 µM), hits mostly inhibitors. hit rate 4.4% among 360,000. AID 504333, 2011; note: nearly all actives have a fitted effect of over 60% in size
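AlphaScreen displacement: compounds (up to 110uM) incubated 30 min at room temperature with a preformed 50 nM BAZ2B/50 nM biotinylated H3K14Ac peptide complex in PBS pH 7.4 with Tween-20. Donor and acceptor beads at 10 ug/mL final added, 20 min light-protected before reading.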
JMJD2A Tudor inh: qHTS Assay for Inhibitors of JMJD2A-Tudor Domain | hit rate 4.4% among 390,000 | Lysine-specific demethylase 4A (Homo sapiens), O75164 | Potency, µM (titrated, usually from 114 µM), most hits filed as inhibitors | AID 504339, 2011 | AlphaScreen JMJD2A-Tudor / H3K4me3 peptide binding; note: nearly all actives have a fitted effect of over 50% in size
G9a inh: qHTS Assay for Inhibitors of Histone Lysine Methyltransferase G9a. Histone-lysine N-methyltransferase EHMT2 (Homo sapiens), Q96KQ7. G9a H3K9 monomethylation, AlphaScreen, 2 h. Potency, µM (doses to about 102 µM), hits mostly inhibitors. hit rate 8.8% among 350,000. AID 504332, 2011; note: nearly all actives have a fitted effect of over 75% in size
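Using a bead-based AlphaScreen, monomethylated H3K9 product from 2 h room-temperature reactions (G9a 20 nM, peptide 500 nM, SAM 20 uM) was detected with 0.5 ug/mL rabbit anti-H3K9me1 antibody.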
HP1b binding inh: HTS for Inhibitors of HP1-beta Chromodomain Interactions with Methylated Histone Tails. Chromobox protein homolog 1 (Homo sapiens), P83916. AlphaScreen HP1-beta / biotin-H3K9me3 peptide binding. Potency, µM (titrated, usually from 114 µM), hits mostly inhibitors. hit rate 0.56% among 390,000; note: nearly all actives have a fitted effect of over 70% in size
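Compound inhibition of the preformed complex between 50 nM HP1-beta and 50 nM biotinylated H3K9me3 peptide was read by AlphaScreen. Buffer was PBS pH 7.4 with 0.01% Tween-20. Incubations ran 30 min at room temperature, with 10 ug/mL donor/acceptor beads.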
Of the large screens only hits and unclear results are named; the others gave an inactive call; ! = a repeat was not active. Compounds with a hit are over-represented: about 12% of the library has one in this group of screens. Calls come from the whole dose curve; as a rule, active = well fitted curve in the direction sought with a large enough effect; inconclusive = small, poorly fitted or top-dose-only effect, or another doubt; inactive = no such curve, though single readings can be large; an effect the other way counts as inactive or inconclusive.

O=C(c1cc2ccccc2cc1O)N1CCN(c2ccccc2O)CC1	JMJD2A Tudor inh inconclusive, G9a inh 45µM (no result: Sfp PPTase inh)
Cc1cccc(N2CCN(C(=O)Cn3ncc4c5ccccc5n(C)c4c3=O)CC2)c1C	none (no result: Sfp PPTase inh, PLK1 PBD inh)
O=C(CSc1nc2cc(Cl)ccc2s1)N1CCN(C(=O)c2ccco2)CC1	G9a inh 45µM
O=C(O)c1ccc2c(c1)C(=O)N([C@@H](C(=O)O)C(c1ccccc1)c1ccccc1)C2=O	none (no result: PLK1 PBD inh, HP1b binding inh)
Cc1nnc(SCC(=O)N2CCN(C(=O)c3ccco3)CC2)n1C	G9a inh inconclusive (no result: Sfp PPTase inh)
CN(C)c1ccc(-c2ccnc3c2CC(C)(C(=O)Nc2ccccc2)O3)cc1 (stereo not given)	none (no result: Sfp PPTase inh, BAZ2B block, JMJD2A Tudor inh, G9a inh, HP1b binding inh)
Cc1ccc(S(=O)(=O)NCCC(=O)NNC(=O)c2ccccc2O)cc1C	none (no result: Sfp PPTase inh)
COc1cccc(/C=N/Nc2ccccc2C(=O)O)c1O	G9a inh inconclusive
COCCN(C(=O)COC(=O)Cc1ccc(Cl)cc1Cl)c1c(N)n(Cc2ccccc2)c(=O)[nH]c1=O	none (no result: Sfp PPTase inh)
COc1cccc(C(=O)NC2CCCN(C3Cc4ccccc4C3)C2)c1OC (stereo not given)	none
CC(NS(=O)(=O)c1ccc(Br)cc1)C(=O)NCc1ccco1 (stereo not given)	G9a inh inconclusive
CCOc1ccccc1NC(=O)c1nc(S(=O)(=O)Cc2cccc(C)c2)ncc1Cl	PLK1 PBD inh inconclusive, JMJD2A Tudor inh inconclusive, G9a inh 56µM!
O=C(Nc1ccccc1)c1cccc(N2C(=O)CCC2=O)c1	G9a inh inconclusive
CC(C)CN(C(=O)COC(=O)CCc1nc2ccccc2s1)c1c(N)n(Cc2ccccc2)c(=O)[nH]c1=O	none (no result: Sfp PPTase inh)
COC(=O)c1sccc1NC(=S)Nc1ccccc1	G9a inh 50µM
CC(=O)NS(=O)(=O)c1ccc(NC(=O)c2ccccn2)cc1	BAZ2B block 50.1µM, JMJD2A Tudor inh inconclusive, G9a inh 50.1µM
OC(CNc1ccccc1)COc1ccc(OCC(O)CNc2ccccc2)cc1 (stereo not given)	BAZ2B block 50µM, JMJD2A Tudor inh 50µM, G9a inh inconclusive
CCN1CCN(CCC(=O)Nc2cc(OC)cc(OC)c2)CC1	G9a inh inconclusive
CSc1cccc(CNC(=O)CC2C(=O)NCCN2CC(C)(C)C)c1 (stereo not given)	G9a inh 40µM
COc1ccccc1CNCC(=O)Nc1ccc(C(F)(F)F)cc1	BAZ2B block 56.2µM, G9a inh 22.4µM
O=C(NN=C1c2ccccc2-c2ccccc21)c1ccccn1	Sfp PPTase inh inconclusive, BAZ2B block 50µM, JMJD2A Tudor inh inconclusive
COC(=O)CCNC(=O)NC(CCC(C)C)c1c(-n2cccc2)sc2c1CCN(C)C2 (stereo not given)	G9a inh inconclusive (no result: Sfp PPTase inh, PLK1 PBD inh)
Cc1noc(NS(=O)(=O)c2ccc(NC(=O)c3ccc(N4C(=O)c5ccccc5C4=O)cc3)cc2)c1C	BAZ2B block 50µM
Cc1cc(C)c(C)c(OCCOCCN2CCN(C)CC2)c1	BAZ2B block inconclusive, G9a inh inconclusive
Cc1ccc(/C=N/NC(=O)c2ccncc2)o1	BAZ2B block inconclusive, JMJD2A Tudor inh inconclusive
Cc1ccc(-n2nc3c(N4CCCC(C(=O)NCCc5ccccc5)C4)nnc(C)c3c2C)cc1 (stereo not given)	G9a inh inconclusive (no result: Sfp PPTase inh, PLK1 PBD inh)
O=C(/C=C/c1ccccn1)c1cc(Br)ccc1O	Sfp PPTase inh inconclusive, PLK1 PBD inh 11µM, G9a inh inconclusive
O=C(N/N=C\C=C\c1ccco1)c1cncc(Br)c1	Sfp PPTase inh 40µM, PLK1 PBD inh inconclusive, G9a inh inconclusive
COc1ccc(CN2CCN(CCCc3ccccc3)CC2)c(OC)c1	BAZ2B block 31.6µM, G9a inh 3.98µM (no result: PLK1 PBD inh, JMJD2A Tudor inh, HP1b binding inh)
C[C@@H]1NC(=O)c2cc([N+](=O)[O-])cc(I)c2NCC[C@@H](C(N)=O)NC(=O)[C@H](CC(N)=O)NC1=O	G9a inh 22µM
O=C(NC1CCN(C(=O)NCc2ccccc2)CC1)c1ccccc1	none
CCC1Nc2ncnc(N3CCOCC3)c2N(Cc2ccc(OC)cc2)C1=O (stereo not given)	PLK1 PBD inh 27µM, JMJD2A Tudor inh 56µM (no result: Sfp PPTase inh, BAZ2B block, G9a inh)
